Assay results taken from PubChem BioAssay AID1159580 (chemical genetic matrix, 2015).
“And” between values parts separate entries of the source, which are not always exact repeats. Identical values can stand only once. The whole screen tested about 5,500 compounds, of which about 2,000 (36%) were called active. Not shown: some 18% with an inconclusive outcome. Rule as the data show it: active = normalized growth mostly below about 0.91 (no sharp cut-off); inconclusive = no clear call, values can overlap the other calls; inactive = mostly above about 0.92. Some of the results follow.

Assay: chemical genetic growth profiling, strain panel (AID 1159580);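 also: tested at 20 µM; growth read once vehicle control cultures reached saturation at 30 °C; 1 = growth at the plate median or of vehicle wells; lower values mean less growth of the strain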
Details: S. cerevisiae deletion strains, growth OD

Measured: normalized growth

Nc1c(Br)cc(Br)cc1CNC1CCC(O)CC1 (centres undefined)
inactive: locus YAL021C, strain ccr4, active compounds read low 1.01 | locus YAL026C, strain drs2, active compounds read low 0.968 | locus YAL030W, strain snc1, active compounds read low 1.01 | locus YBL061C, strain skt5, active compounds read low 1.02 | locus YBR009C, strain hhf1, active compounds read low 1.03 | locus YBR021W, strain FUR4, active compounds read low 0.996 | locus YBR023C, strain chs3, active compounds read low 1.01 | locus YBR171W, strain sec66, active compounds read low 1.02 | locus YBR229C, strain ROT2, active compounds read low 1.01 | locus YBR231C, strain swc5, active compounds read low 1.01 | locus YBR279W, strain paf1, active compounds read low 1.01 | locus YCL011C, strain gbp2, active compounds read low 1.02 | locus YCL016C, strain dcc1, active compounds read low 1.01 | locus YCL029C, strain bik1, active compounds read low 1 | locus YCL061C, strain MRC1, active compounds read low 1.02 | locus YCL069W, strain vba3, active compounds read low 1.02 | locus YCR088W, strain abp1, active compounds read low 1.02 | locus YDL005C, strain med2, active compounds read low 1.02 | locus YDL035C, strain GPR1, active compounds read low 1.01 | locus YDL040C, strain nat1, active compounds read low 0.992 | locus YDL074C, strain BRE1, active compounds read low 1.01 | locus YDL101C, strain DUN1, active compounds read low 1.02 | locus YDL134C, strain PPH21, active compounds read low 1.01 | locus YDL185W, strain tfp1, active compounds read low 0.996 | locus YDL192W, strain arf1, active compounds read low 0.995 | locus YDR001C, strain nth1, active compounds read low 1.01 | locus YDR069C, strain doa4, active compounds read low 0.985 | locus YDR101C, strain arx1, active compounds read low 0.985 | locus YDR137W, strain rgp1, active compounds read low 0.949 | locus YDR150W, strain NUM1, active compounds read low 1 | locus YDR159W, strain sac3, active compounds read low 0.997 | locus YDR162C, strain NBP2, active compounds read low 1.01 | locus YDR195W, strain ref2 1 | locus YDR297W, strain sur2, active compounds read low 0.982 | locus YDR318W, strain mcm21, active compounds read low 1 | locus YDR334W, strain swr1, active compounds read low 1.02 | locus YDR335W, strain msn5, active compounds read low 0.992 | locus YDR388W, active compounds read low 1.01 | locus YDR392W, strain spt3, active compounds read low 0.966 | locus YDR502C, strain sam2, active compounds read low 0.991 | locus YEL003W, strain gim4, active compounds read low 1.01 | locus YEL037C, strain rad23, active compounds read low 1.02 | locus YEL061C, strain CIN8 (second series), active compounds read low 1.02 | locus YEL061C, strain CIN8, active compounds read low 1.01 | locus YER015W, strain faa2, active compounds read low 1.02 | locus YER016W, strain bim1, active compounds read low 1 | locus YER110C, active compounds read low 1 | locus YER111C, strain swi4, active compounds read low 1.02 | locus YER155C, strain BEM2 (second series), active compounds read low 0.992 | locus YER155C, strain BEM2, active compounds read low 1.01 | locus YER167W, strain BCK2, active compounds read low 1.02 | locus YFR010W, strain ubp6, active compounds read low 1.03 | locus YGL078C, strain dbp3, active compounds read low 0.98 | locus YGL086W, strain mad1, active compounds read low 0.996 | locus YGL167C, strain pmr1, active compounds read low 1 | locus YGL173C, strain kem1, active compounds read low 1.03 | locus YGL227W, strain vid30, active compounds read low 1.01 | locus YGL240W, strain doc1, active compounds read low 0.981 | locus YGL248W, strain PDE1, active compounds read low 0.997 | locus YGL253W, strain hxk2, active compounds read low 1.01 | locus YGR078C, strain PAC10, active compounds read low 0.994 | locus YGR135W, strain pre9, active compounds read low 0.984 | locus YGR252W, strain gcn5, active compounds read low 0.955 | locus YHR013C, strain ard1, active compounds read low 1.02 | locus YHR027C, strain rpn1, active compounds read low 1 | locus YHR030C, strain SLT2, active compounds read low 1 and 1.04 | locus YHR079C, strain IRE1 (second series), active compounds read low 1.01 | locus YHR079C, strain IRE1, active compounds read low 1.03 | locus YHR094C, strain hxt1, active compounds read low 0.998 | locus YHR129C, strain ARP1, active compounds read low 1.01 | locus YHR142W, strain chs7, active compounds read low 1.02 | locus YHR200W, strain rpn10, active compounds read low 0.999 | locus YIL066C, strain RNR3, active compounds read low 1 | locus YIL073C, strain SPO22, active compounds read low 1.04 | locus YIL125W, strain kgd1, active compounds read low 0.999 | locus YIR030C, strain dcg1, active compounds read low 0.997 | locus YJL092W, strain hpr5, active compounds read low 1.02 | locus YJL095W, strain BCK1 (second series), active compounds read low 0.98 | locus YJL095W, strain BCK1, active compounds read low 0.973 and 1.04 | locus YJL115W, strain asf1, active compounds read low 1.02 | locus YJL129C, strain trk1, active compounds read low 1.02 | locus YJL134W, strain LCB3, active compounds read low 1.01 | locus YJL154C, strain vps35, active compounds read low 1.02 | locus YJL164C, strain tpk1, active compounds read low 1.01 | locus YJL166W, strain qcr8, active compounds read low 1.02 | locus YJL168C, strain set2, active compounds read low 1 | locus YJL187C, strain SWE1 (second series), active compounds read low 0.993 | locus YJL187C, strain SWE1, active compounds read low 0.988 | locus YJR043C, strain POL32, active compounds read low 1.02
